Source: PubChem BioAssay (National Center for Advancing Translational Sciences (NCATS))
Sampled rows, rich in hits. Any-hit rate of the full collection: about 14%.
Giardia FBPA inh – inhibitors of Giardia lamblia fructose-1,6-bisphosphate aldolase | 290,000 compounds, 0.71% hits | A8B2U2 | purified Giardia FBPA | Potency, µM (series often up to 59.6 µM), usual class: inhibitors; note: nearly all actives have a fitted effect of over 55% in size
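40 nM FBPA preincubated 10 min at RT with compound (up to 57.5 uM final), then substrate plus GAPDH/TPI/NAD/arsenate coupling and diaphorase/resazurin added. Fluorescence read after 20 min at RT, 525/598 nm.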
Cycloheximide cs – counter-screen hit for Shiga toxin inhibitors, cycloheximide; 300,000 compounds, 12% hits; AID 2314; max response, %; cell reporter, cycloheximide protein synthesis inhibition counterscreen; in the data active = max response mostly above about 13%, no sharp cut-off; inactive = mostly below about 14%; note: read at 38.3 µM for the half of the compounds with a filed dose
LmPK inhibitor – blocks Leishmania mexicana pyruvate kinase activity; Q27686; purified LmPK, Kinase-Glo ATP luminescence, 1 h; Potency, µM (series often up to 57.5 µM), hits mostly inhibitors; 290,000 compounds, 0.37% hits; AID 1721
Target sequence (Q27686 whole entry, looked up): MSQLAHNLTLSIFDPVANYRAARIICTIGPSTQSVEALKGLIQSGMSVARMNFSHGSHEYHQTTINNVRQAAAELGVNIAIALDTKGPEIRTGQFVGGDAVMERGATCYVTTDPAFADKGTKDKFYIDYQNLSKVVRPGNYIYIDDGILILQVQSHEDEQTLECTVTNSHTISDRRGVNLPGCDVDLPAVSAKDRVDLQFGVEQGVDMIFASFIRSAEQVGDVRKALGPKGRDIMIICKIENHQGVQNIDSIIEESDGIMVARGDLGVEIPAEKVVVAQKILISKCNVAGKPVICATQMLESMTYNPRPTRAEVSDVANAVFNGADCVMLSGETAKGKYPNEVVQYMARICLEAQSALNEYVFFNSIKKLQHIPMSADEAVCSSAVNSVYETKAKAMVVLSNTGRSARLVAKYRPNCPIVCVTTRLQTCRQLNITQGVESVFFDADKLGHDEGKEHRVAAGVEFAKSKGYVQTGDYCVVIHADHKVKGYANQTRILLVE
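0.1 nM LmPK, 0.5 mM PEP, 0.1 mM ADP; 50 mM imidazole pH 7.2, 7 mM MgCl2, 50 mM KCl; 1 h RT. Kinase-Glo luminescence readout, normalized to no-enzyme (full inhibition) and uninhibited wells.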
NS1 function inh – inhibitors of influenza NS1 protein function; 270,000 compounds, 0.4% hits; Potency, µM (highest dose often 46.1 µM); calls by dose curve; note: actives are rising curves; nearly all actives have a fitted effect of over 50% in size
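Growth recovery, yeast-based: influenza A NS1 expressed in S. cerevisiae causes slow growth, and suppressors are detected by OD600. The parent strain without NS1 is used as positive control.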
Shiga inhibitor – Shiga toxin inhibition. Vero cells, Shiga toxin protein synthesis inhibition reporter. inhibition, % at 38.7 µM. 290,000 compounds, 9.2% hits; in the data active = inhibition mostly above about 28%, no sharp cut-off; inactive = mostly below about 43%
Hits are given with their value; . = inactive; ? = inconclusive; / = no result given; + = active, no number; [ ] = dose if it differs, or a comment. Unless noted, calls come from the whole dose curve; as a rule, active = well fitted curve in the direction sought with a large enough effect; inconclusive = small, poorly fitted or top-dose-only effect, or another doubt; inactive = no such curve, though single readings can be large; an effect the other way counts as inactive or inconclusive.

SMILES | Giardia FBPA inh | Cycloheximide cs | LmPK inhibitor | NS1 function inh | Shiga inhibitor
O=C(Nc1cccc(Cl)c1)OCC#CCCl | 7.1µM | . | / | / | .
COc1ccc([C@]23Cc4c(ccc5ccccc45)C(O2)C2=C(CC4(CCCCC4)OC2=O)O3)cc1 | .[12.9 µM] | . | .[11.5 µM] | . | .
O=[N+]([O-])c1ccc(OCc2cnc(Cl)s2)c([N+](=O)[O-])c1 | . | 19.6 | . | . | .
S=C(c1ccc(OCc2ccccc2)cc1)N1CCCC1 | . | 20.9 | . | . | 39.4
Cc1ccc(C(C(=O)NCc2ccco2)N(CCc2ccccc2)C(=O)Cn2nnc3ccccc32)o1 (stereo not drawn) | . | . | . | . | .
CCN(Cc1ccccc1)C(=O)CCc1nnc(CCCc2ccccc2)o1 | . | 22 | . | . | 57
Cc1ccc(C(=O)N2CCN(S(=O)(=O)c3ccc(Br)cc3)CC2)o1 | . | . | . | . | .
O=C(CCc1nc(-c2ccc(Cl)cc2)no1)NC1CCCCC1 | . | . | . | . | .
Cc1nc(NCC(c2ccccc2)N(C)C)c2c(C)c(C)sc2n1 (stereo not drawn) | . | . | . | . | .
C/C(=N/NC(=O)c1ccccn1)c1ccc(O)cc1 | ? | 32 | . | . | 60
COc1ccc(C2/C=C\CN(S(=O)(=O)c3ccc(C)cc3)C(C)C(=O)N2Cc2ccc(F)cc2)cc1 (stereo not drawn) | . | . | / | / | .
CN(C)c1ccc(C(=O)/C=C/c2cccnc2)cc1 | . | 46 | . | . | 82
Cc1ccc2c(c1)nnn2C1CCN(CC(=O)Nc2ccc3c(c2)OCCO3)CC1 | . | 26 | . | . | .
COc1ccc(-n2cnc3cc(NS(=O)(=O)c4ccccc4)ccc32)cc1 | . | 21 | . | . | 37
C/C(=N/NC(=O)C(C)n1nc(C)c([N+](=O)[O-])c1C)c1ccc(OCC(N)=O)cc1 (stereo not drawn) | . | . | . | . | .
CCOc1ccc(C(=O)NCC(=O)N2CCCC2)cc1 | . | . | . | . | 50.0
COc1ccc(C)cc1NC(=O)n1ncc2cc(Cl)ccc21 | . | . | . | . | .
N/C(=N\OC(=O)CC1CCCCC1)c1ccncc1 | . | 17 | . | . | 58
Cc1cccc(OCc2cc(-c3ccccc3)no2)c1C | . | 47.8 | . | . | 85.7
O=C(NCc1cccnc1)c1ccc(COc2ccc(Cl)cc2)cc1 | . | . | . | / | .
COc1cccc(NC(=O)CCC(=O)N2CC(C)Oc3ccc(C)cc32)c1 (stereo not drawn) | . | . | . | . | .
Cc1ccn(S(=O)(=O)c2ccc(N3CCCC3=O)cc2)n1 | . | . | . | . | .
COCCN1C(=O)c2ccc(C(=O)Nc3nccs3)cc2C1=O | . | . | . | . | .
O=[N+]([O-])c1ccc(O)c(C=Nc2ccc3c(c2)OCO3)c1 | . | 24 | . | . | 16
NCCc1nnc(SCc2ccccc2F)o1 | . | . | . | . | .
SMILES | Giardia FBPA inh | Cycloheximide cs | LmPK inhibitor | NS1 function inh | Shiga inhibitor
Cc1nn(C(=O)CNC(=O)c2ccccc2)c(C)c1C | . | 38.3 | . | / | .
CCCOc1ccc(C(=O)c2nc3c(n2O)CCCCC3)cc1 | . | . | . | . | .
Cc1cccc(N(Cc2ccccc2)C(=O)c2ccc(CS(C)(=O)=O)cc2)c1 | / | . | . | . | .
O=C(/C=C/c1cccs1)c1ccc(NC(=O)c2cccc(Br)c2)cc1 | . | 62 | . | . | 131
COc1ccc(-c2nc3c4ccccc4ccn3c2CN2CCOCC2)cc1OC | . | 32.2 | . | . | 73.7
Cc1onc(-c2c(F)cccc2Cl)c1C(=O)N(C)CCc1ccccn1 | / | . | . | . | .
O=C(Nc1cccnc1)c1noc2c1CCCC2 | . | 47 | ? | . | 85
COc1ccc(CC(=O)OC(C)C(=O)c2ccc(C)cc2)cc1 (stereo not drawn) | / | . | . | . | .
Cc1cccc(-n2ncc3c(Nc4c(C)n(C)n(-c5ccccc5)c4=O)ncnc32)c1 | . | . | . | . | .
Cc1ccc(NC(=S)C2=C(O)c3sccc3N(C)S2(=O)=O)cc1 | . | 19 | . | . | .
O=C(O)C(C(=O)/C=C/c1ccco1)=C1SCCS1 | . | 27 | . | . | 74
CSC(=S)N/N=C(\C)c1ccc(Br)cc1 | . | 29 | . | . | 45
COCCNC(=O)CN(Cc1ccc2c(c1)OCO2)C(=O)CCC(=O)Nc1nccs1 | . | . | . | . | .
Cc1cc(=O)[nH]c(SCC(=O)Nc2nc(-c3ccccc3)cs2)n1 | . | . | . | . | .
COc1ccccc1-c1ccc(SCc2cccc(C)c2)nn1 | . | 23 | . | / | .
O=C(NCc1ccccc1)c1cc[n+]([O-])cc1 | . | . | . | . | .
c1ccc2c(CNc3ccc(CNc4ncn[nH]4)cc3)cccc2c1 | . | 23 | . | . | +
O=C(/C=C/c1cccc(Cl)c1)c1nc2ccccc2[nH]1 | . | 14 | . | . | .
COc1ccc(C(=O)COC(=O)COc2cc(C)cc(C)c2)cc1 | / | . | . | . | .
Cc1cccnc1Nc1nc(-c2ccc(F)cc2)cs1 | . | 57 | . | . | 103
C=CC[C@@H]1C=C[C@H](O/N=C(\C)CCN2CCc3nc(CC)c(CC)cc3C2)[C@H](CO)O1 | .[12.9 µM] | / | / | / | /
Cc1cc(C(=O)Nc2ccc3c(c2)OCCO3)ccc1[N+](=O)[O-] | . | 27 | . | . | /
O=C(Oc1ccc(Br)cc1C(=S)N1CCOCC1)c1ccc(F)cc1 | / | . | . | . | .
O=C(Oc1cccc(C(=S)N2CCCCC2)c1)c1ccccc1 | . | . | . | / | .
O=C(c1cc(-c2ccc(Cl)c(Cl)c2)on1)N1CCCCC1 | . | 40.0 | . | . | 119.6
SMILES | Giardia FBPA inh | Cycloheximide cs | LmPK inhibitor | NS1 function inh | Shiga inhibitor
CC1=NN(/C(=N\c2nnc(C)s2)Nc2ccc(C(C)(C)C)cc2)[C@H](c2ccc(C)cc2)S1 | . | . | . | . | 27
N#Cc1ccc(OCC(=O)NC2=NCCS2)cc1 | . | . | . | / | .
CCOC(=O)c1c(N)sc(C(N)=O)c1C | . | . | . | . | .
C/C(=N/N=C/c1ccc(N(C)C)cc1)c1ccccc1 | . | 47 | ? | . | 168
Cc1ccc(C2C=NN(c3ccccc3)C2=O)cc1 (stereo not drawn) | . | 18 | . | . | 29
Cc1nn(-c2ccccc2)c(C)c1/C=N/n1c(-c2ccccc2Br)n[nH]c1=S | . | . | 13µM | . | .
COc1ccc(NC(=O)OC(C)C)cc1 | . | 29 | ? | . | 68
N#Cc1c(-c2ccccc2)nc(-c2cccnc2)[nH]c1=O | . | . | . | . | .
CCOC(=O)c1cn(-c2ccccc2)nc1-c1cccnc1 | . | 37 | . | . | 50
COc1ccc(Cl)cc1NC(=O)C(C)NC(c1ccccc1)c1ccccc1 (stereo not drawn) | . | . | . | . | .
Nc1nc(Nc2ccccc2F)sc1C(=O)c1ccccc1 | . | 50 | . | . | 57
CCOc1ccc(C(=O)Nc2ccccc2N2CCCC2)cc1 | . | 28.7 | . | . | .
CCCC(C)c1nc(C(N)=O)c2[nH]c(=O)n(-c3ccc(OC)c(OC)c3)c2n1 (stereo not drawn) | . | . | . | . | .
O=S(=O)(Cc1ncc(C(F)(F)F)cc1Cl)c1ccccc1 | . | 45 | . | . | 51
